Here are results for nine compounds from PubChem BioAssay (NCI).

Experiment in all cases: NCI-60 one-dose screen, 48 h (100 = growth as untreated, 0 = no growth, -100 = all killed)
In one assay the test system is NCI-H23 lung. The note with it: 10 µM unless noted.
A further assay deals with NCI-H226 lung. The note with it: 10 µM unless noted.
A further assay deals with NCI-H322M lung. The note with it: 10 µM unless noted.
In another assay the test system is HOP-62 NSCLC. The settings on record: 10 µM unless noted.
The next assay relates to NCI-H460 lung. The settings on record: 10 µM unless noted.
For a further assay, the system named is HOP-92 NSCLC. The settings on record: 10 µM unless noted.
A further assay has as its system NCI-H522 lung. The settings on record: 10 µM unless noted.
A further assay concerns A549/ATCC NSCLC. The settings on record: 10 µM unless noted.
A further assay deals with 786-0 renal. The settings on record: 10 µM unless noted.
In a further assay the test system is COLO 205 colon. The note with it: 10 µM unless noted.
A further assay deals with DU-145 prostate. The note with it: 10 µM unless noted.
The subject of the next assay is MALME-3M melanoma. The note with it: 10 µM unless noted.
The next assay concerns MDA-MB-231 breast. The settings on record: 10 µM unless noted.
A further assay relates to RXF 393 renal. The note with it: 10 µM unless noted.
In a further assay the test system is SF-268 CNS. The settings on record: 10 µM unless noted.
Another assay relates to SF-295 CNS. The settings on record: 10 µM unless noted.
The next assay deals with SF-539 CNS. The settings on record: 10 µM unless noted.
Another assay has as its system M14 melanoma. The settings on record: 10 µM unless noted.
The subject of the next assay is K-562 leukemia. The settings on record: 10 µM unless noted.
Another assay concerns UACC-257 melanoma. The settings on record: 10 µM.

This is part of a sample that, as a whole, favours compounds with a hit. Of some 83,000 tested, about 20% had one in any assay.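 Note: values are percent growth. 100 is the growth of untreated cells, values between 100 and 0 indicate rising inhibition; between -100 and 0 indicates cell death.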 Unmarked numbers belong to inactive results. Calls of active or inactive are those of the source. How the source made its calls: active means growth percent below 10; inactive means the rest.

For the compound `COc1ccc([C@H]2[C@H](O)C(=O)N2c2cc(OC)c(OC)c(OC)c2)cc1O`, the growth is 31.2% with NCI-H23 lung; 19.6% in the assay on NCI-H226 lung; 51.4% with NCI-H322M lung; 18.9% with HOP-62 NSCLC; 2.08% (active) in the assay on NCI-H460 lung; -8.12% (active) in the assay on HOP-92 NSCLC. Besides, the growth in the assay on NCI-H522 lung is -38% (active); in the assay on A549/ATCC NSCLC it was 19.8%; in the assay on 786-0 renal, 17.4%; in the assay with COLO 205 colon, -73% (active); in the assay on DU-145 prostate, 17.4%; in the assay on MALME-3M melanoma, 59.7%. Further, the growth in the assay with MDA-MB-231 breast is 28.3%; in the assay with RXF 393 renal, 21.3%; in the assay with SF-268 CNS, 50.1%; in the assay on SF-295 CNS it was 2.84% (active); in the assay on SF-539 CNS, -16.3% (active); in the assay on M14 melanoma, 7.13% (active).
With `Oc1ccc(CSc2nnc(-c3ccncc3)n2-c2ccccc2)c2cccnc12`, the growth in the assay with NCI-H23 lung is 22.4%; in the assay with NCI-H226 lung it was 50.8%; in the assay on NCI-H322M lung it was 34%; in the assay on HOP-62 NSCLC, 17%; in the assay with NCI-H460 lung, 5.96% (active); in the assay with HOP-92 NSCLC, -7.79% (active). For the same compound, the growth with NCI-H522 lung was 3.95% (active); in the assay with 786-0 renal, 29.1%; in the assay on COLO 205 colon, 102%; in the assay with DU-145 prostate it was 28.2%; in the assay with K-562 leukemia it was 18.4%; in the assay with MALME-3M melanoma, 31.8%. The growth is 30.7% with MDA-MB-231 breast; 23.6% in the assay on RXF 393 renal; 23.1% with SF-268 CNS; 4.58% (active) with SF-295 CNS; 21.1% in the assay with SF-539 CNS; 10.7% in the assay with UACC-257 melanoma. Besides, in the assay on M14 melanoma, the growth is 23.1%.
On to `COc1cc2c3c(n(CCCNCC4CC4)c(=O)c2cc1OC)-c1cc2c(cc1C3=O)OCO2`, for which the growth was -52.6% (active) in the assay with NCI-H23 lung; 61.9% in the assay on NCI-H226 lung; 66.9% in the assay on NCI-H322M lung; -85.8% (active) with HOP-62 NSCLC; -58.7% (active) in the assay on NCI-H460 lung; 90.8% in the assay on HOP-92 NSCLC. Moreover, the growth in the assay on NCI-H522 lung was -66.1% (active); with A549/ATCC NSCLC, -85.1% (active); in the assay with 786-0 renal, -98.2% (active); in the assay on COLO 205 colon it was 38%; in the assay with DU-145 prostate it was -52.9% (active); in the assay on MALME-3M melanoma, 71.1%. The growth with MDA-MB-231 breast was -73.6% (active); in the assay on RXF 393 renal, 43.9%; in the assay on SF-268 CNS, 45.6%; in the assay on SF-295 CNS, 22.3%; in the assay with SF-539 CNS it was -88% (active); with M14 melanoma, 31.9%.
Take `COc1cc2c3c(n(CCCN4CCC[C@H]4C(N)=O)c(=O)c2cc1OC)-c1cc2c(cc1C3=O)OCO2`: the growth with NCI-H23 lung is -3.5% (active); with NCI-H226 lung it was -15% (active); in the assay with NCI-H322M lung it was 26.1%; with HOP-62 NSCLC it was -0.224% (active); in the assay on NCI-H460 lung, 0.252% (active); in the assay on HOP-92 NSCLC it was 23.9%. Moreover, the growth was 22% with NCI-H522 lung; 30.7% in the assay on A549/ATCC NSCLC; -10.3% (active) in the assay with 786-0 renal; 16.4% in the assay on COLO 205 colon; 16.2% in the assay with DU-145 prostate; 27.5% in the assay on MALME-3M melanoma. For the same compound, the growth with MDA-MB-231 breast is 17.3%; with RXF 393 renal, 7.89% (active); in the assay with SF-268 CNS, 27.6%; in the assay on SF-295 CNS it was 7.46% (active); in the assay with SF-539 CNS, -2.78% (active); in the assay with M14 melanoma, 6.29% (active).
Regarding `COc1cc2c3c(n(CCCN4CCCC4)c(=O)c2cc1OC)-c1cc2c(cc1C3=O)OCO2`, the growth was -73.2% (active) in the assay on NCI-H23 lung; 80.1% in the assay on NCI-H226 lung; -40.2% (active) with NCI-H322M lung; -72.6% (active) in the assay on HOP-62 NSCLC; -78.6% (active) in the assay on NCI-H460 lung; 119% with HOP-92 NSCLC. Further, the growth in the assay with NCI-H522 lung is -59.7% (active); in the assay with A549/ATCC NSCLC it was -77.1% (active); with 786-0 renal, -90.9% (active); in the assay on COLO 205 colon it was -77.3% (active); in the assay on DU-145 prostate it was -71.1% (active); with MALME-3M melanoma, -76.5% (active). Moreover, the growth was -76.1% (active) in the assay with MDA-MB-231 breast; -75.9% (active) in the assay with RXF 393 renal; -49.1% (active) with SF-268 CNS; 35.1% in the assay on SF-295 CNS; -83.2% (active) in the assay with SF-539 CNS; -86.3% (active) in the assay on M14 melanoma.
Regarding `COc1cnc2c(c1)C(=O)c1c-2n(CCCn2ccnc2)c(=O)c2cc(OC)c(OC)cc12`, the growth with NCI-H23 lung is -1.32% (active); in the assay with NCI-H226 lung, 29.7%; in the assay on NCI-H322M lung, -8.33% (active); with HOP-62 NSCLC, -47.5% (active); in the assay with NCI-H460 lung, -47.9% (active); with HOP-92 NSCLC, -12.2% (active). The growth with NCI-H522 lung is -80.5% (active); in the assay on A549/ATCC NSCLC it was -14.9% (active); with 786-0 renal it was -14.9% (active); in the assay on COLO 205 colon, -85.2% (active); in the assay with DU-145 prostate it was -2.47% (active); in the assay with MALME-3M melanoma, -51.4% (active). Besides, the growth with MDA-MB-231 breast is -0.696% (active); in the assay with RXF 393 renal, -10.5% (active); in the assay on SF-268 CNS it was 29.2%; with SF-295 CNS it was -20.5% (active); with SF-539 CNS it was -35.2% (active); in the assay with M14 melanoma, -86.5% (active).
For the compound `C=CCn1c(SCC(=O)Nc2cccc(C(=O)/C=C/c3ccccc3Cl)c2)nc2ccccc2c1=O`, the growth with NCI-H23 lung was 94.7%; with NCI-H226 lung, 91.8%; in the assay with NCI-H322M lung it was 92%; with HOP-62 NSCLC it was 108%; in the assay with NCI-H460 lung, 93%; in the assay with HOP-92 NSCLC it was 70.7%. In addition, the growth in the assay on NCI-H522 lung was 84.8%; with 786-0 renal it was 88%; with COLO 205 colon it was 113%; with DU-145 prostate, 93.7%; in the assay with MALME-3M melanoma it was 96.9%; with MDA-MB-231 breast, 93.8%. In addition, the growth in the assay with RXF 393 renal was 94.3%; in the assay with SF-268 CNS, 88.4%; with SF-295 CNS, 93.8%; in the assay with SF-539 CNS it was 86.6%; with UACC-257 melanoma, 107%; with M14 melanoma it was 87.5%.
With `c1cncc(-c2cn3nc(-c4c[nH]c5ccccc45)sc3n2)c1`, the growth is 49.9% in the assay on NCI-H23 lung; -48.5% (active) with NCI-H226 lung; 72.2% with NCI-H322M lung; 66% with HOP-62 NSCLC; 25.4% with NCI-H460 lung; 33.8% in the assay with HOP-92 NSCLC. For the same compound, the growth is 2.85% (active) in the assay on NCI-H522 lung; 22.5% in the assay with 786-0 renal; 44.4% with COLO 205 colon; 73% in the assay with DU-145 prostate; 38.3% with MALME-3M melanoma; 52.5% in the assay with MDA-MB-231 breast. Besides, the growth in the assay with RXF 393 renal is 52.1%; with SF-268 CNS, 83.4%; with SF-295 CNS, 74.7%; in the assay on SF-539 CNS, 42.2%.
Consider `COc1ccc(-c2no[n+]([O-])c2Nc2ccccc2Br)cc1`, for which the growth in the assay with NCI-H23 lung was 91.8%; with NCI-H226 lung it was -13% (active); in the assay on NCI-H322M lung it was 96.8%; with HOP-62 NSCLC, 84.5%; in the assay on NCI-H460 lung it was 101%; with HOP-92 NSCLC it was 73%. The growth in the assay on NCI-H522 lung is 81.4%; in the assay with A549/ATCC NSCLC, 102%; with 786-0 renal, 106%; in the assay with COLO 205 colon, 107%; in the assay on DU-145 prostate, 106%; in the assay on MALME-3M melanoma, 88%. Also, the growth in the assay with MDA-MB-231 breast was 81.5%; with RXF 393 renal, 102%; in the assay with SF-268 CNS it was 92.4%; in the assay with SF-295 CNS, 106%; with SF-539 CNS, 93.9%; with M14 melanoma, 89.3%.
